# CHX counter: counter-screen hit for Shiga toxin inhibitors, cycloheximide; cell reporter, cycloheximide protein synthesis inhibition counterscreen; max response, %; 12% of 300,000 active; AID 2314; in the data active = max response mostly above about 13%, no sharp cut-off; inactive = mostly below about 14%; also: read at 38.3 µM for the half of the compounds with a filed dose; 0% is about no effect
# HCV inhibitor: blocks hepatitis C virus | Huh7.5.1 HCVcc-Cre infection, luciferase reporter, 44 h | Potency, µM (highest dose often 41.8 µM), without a hit: at the top dose activity change, negative = inhibition, most hits filed as inhibitors | 3.4% of 340,000 active; also: potency is read from the fitted curve at half-maximal effect; % is scaled to controls: 0 for no effect and ±100 for the full control effect
#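 Seed cells (1,000/well) for 4 h; treat with compound and infect with HCVcc-Cre, moi about 0.5. Incubate 44 h, then detect luciferase activity.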
# Shiga inhibitor: inhibitors of Shiga toxin in Vero cells; Vero cells, Shiga toxin protein synthesis inhibition reporter; inhibition, % at 38.7 µM; 9.2% of 290,000 active; AID 2315; in the data active = inhibition mostly above about 28%, no sharp cut-off; inactive = mostly below about 43%; also: 0% is about no effect
# Pf growth 48h: P. falciparum growth inhibition at 48 hours (one generation). Potency, µM (titrated, usually from 28.7 µM), for inactives: top-dose activity change, negative = inhibition, actives largely listed as inhibitors. 5.9% of 310,000 active. P. falciparum luciferase growth in erythrocytes, 48 h; also: potency is read from the fitted curve at half-maximal effect; % is scaled to controls: 0 for no effect and ±100 for the full control effect
#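 Luminescence readout; reporter = integrated firefly luciferase in P. falciparum. RBC culture at 2% hematocrit, 0.1% parasitemia final, 37 C/5% CO2; decreased signal taken as growth inhibition.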
# HCMV inh: inhibitors of human cytomegalovirus; HFF cells, HCMV-luciferase reporter, 72 h; active compounds read low; 4.5% of 410,000 active; AID 1259415; activity change, negative = inhibition, % at 57.5 µM; in the data active = activity change below about -60%; inconclusive = no clear call, values can overlap the other calls; inactive = above about -39%; also: % is scaled to controls: 0 for no effect and ±100 for the full control effect
#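 Cell-based, HFFs, 1000 cells/well, 16 h 37C; cpds in DMSO + HCMV-luc, MOI 1 PFU/cell; 72 h 37C; OneGlo luminescence after 5 min RT; norm. to buffer vs Salinomycin 10uM.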
# Pf growth 96h: inhibits malaria parasite growth, 96 h; P. falciparum luciferase reporter growth, 96 h; Potency, µM (titrated, usually from 28.7 µM), for the others: at the top dose activity change, negative = inhibition, actives largely listed as inhibitors; 6.9% of 320,000 active; AID 504834; also: potency is read from the fitted curve at half-maximal effect; % is scaled to controls: 0 for no effect and ±100 for the full control effect
#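 Parasite growth measured via integrated firefly luciferase reporter in P. falciparum. Infected erythrocytes at 2% hematocrit, 0.05% parasitemia final were treated 96 hours at 37 C under 5% CO2, and luminescence was read.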
# Active calls of the source: *; i = inactive; ? = inconclusive; . = not tested or not shown; [ ] = dose if it differs, or a comment. The list is not random: actives were taken first. Their share in the collection is about 21%. Unless noted, calls follow the shape of the dose curve; as a rule, active = well fitted inhibition curve with a large enough effect; inconclusive = small, poorly fitted or top-dose-only effect, or another doubt; inactive = no such curve, though single readings can be large or run the other way.
SMILES,CHX counter,HCV inhibitor,Shiga inhibitor,Pf growth 48h,HCMV inh,Pf growth 96h
CC(=O)NCCc1c[nH]c2ccccc12,-1,0%,0,13%,.,13%
COc1ccc(-c2csc(NCc3ccco3)n2)cc1C,24*,-20%,114*,-16%,.,.
Cc1ccccc1Nc1nc(N)nc(COC(=O)CCNS(=O)(=O)c2ccccc2)n1,.,0%,.,12µM*,-8,?
O=C(NC1CC1)C1=C[C@@H](c2csc3ccccc23)C[C@@H](OCc2ccc(CO)cc2)O1,8,-6%,-15,?,-15,13µM*
Cn1c(SCc2ccccc2Cl)nnc1-c1cnccn1,24*,8%,133*,54%,16,27%
CCCCCc1cc(=O)oc2c(C(CCN3CCCCC3)c3ccc(OC)cc3)c(OC)cc(OC)c12 (stereo not drawn),-14,?,-18,3.3µM*,7,2.6µM*
CN(C)C1=NCCN1CC1CCCCCC1,.,-6%,.,?,47,38%
CN(C)c1ccc(/C=N/NC(=O)CNC(=O)c2ccncc2)cc1,-2,14%,-7,22%,-12,17%
CCCNC(=O)C(Cc1ccc(C(F)(F)F)cc1)NC(=O)c1ccc(C#N)cc1 (stereo not drawn),.,6%,.,0%,21,-13%
COc1ccc(NC(=S)NN(C)C(=S)Nc2ccc(OC)cc2)cc1,6,-21%,15,8%,-27,-24%
Cc1nc2c(C(=O)NCCC(C)C)cnn2c(C)c1Cc1c(F)cccc1Cl,.,.,.,.,-3,.
CC1/C(=N/O)CC(c2ccccc2)N(C)C1c1ccccc1 (stereo not drawn),-3,-10%,-4,13µM*,-12,?
CCCNC(=O)[C@H]1[C@H](CO)[C@H]2Cn3c(ccc(-c4ccc(F)cc4)c3=O)[C@@H]1N2C(=O)NC(C)C,.,.,.,.,-12,.
CCc1nc2ccccc2nc1N1CCN(S(=O)(=O)c2ccccc2)CC1,-2,5%,-4,?,-68*,15µM*
COC(=O)C1=C(c2ccccc2OCc2ccccc2)C[C@@H]2CC[C@H]1N2C(=O)NCc1ccc(N(C)C)cc1,.,?,.,6.6µM*,?,?
O=C(O)c1cc(N/N=C2/CC(c3ccccc3)Oc3ccccc32)ccc1Cl (stereo not drawn),40*,-2%,54*,2%,-13,7%
Cc1ccc(CN2C(=O)CSC(C)C2=O)cc1 (stereo not drawn),-4,13%,-9,-8%,-1,2%
O=C(Nc1ccc2c(c1)OCO2)c1ccc([N+](=O)[O-])cc1[N+](=O)[O-],26,?,44*,-8%,107,25%
Cc1ccc(CN2CC(C(=O)N3CC=C(c4ccccc4)CC3)CC2=O)cc1 (stereo not drawn),-2,?,-10,-23%,4,?
O=C(CCCSc1nnc(Nc2ccccc2F)s1)N1CCOCC1,39*,12%,59*,?,29,?
NS(=O)(=O)c1ccc(NC(=O)CSc2ccccc2)cc1,20*,4%,41,40%,-8,133%
CC(=O)Nc1ccc(NC(=O)CSc2ccc(-c3ccco3)nn2)cc1,-2,17%,8,3%,9,-53%[1.15 µM]
Clc1ccc(CN2CCc3nc(Nc4ccc5c(c4)OCCO5)ncc3C2)cc1,.,.,.,.,-28,.
CS(=O)(=O)Nc1cccc(NC(=O)c2ccc(-n3ccnc3)c3ccoc23)c1,.,.,.,.,-63*,.
CCCCCCCCC(=O)N/N=C(\C)c1ccco1,-2,7%,5,-6%,-18,7%
SMILES,CHX counter,HCV inhibitor,Shiga inhibitor,Pf growth 48h,HCMV inh,Pf growth 96h
COc1ccc(C(CCN2CCCC(C)C2)c2c(OC)cc(OC)c3c2OC(=O)CC3c2cc(OC)c(OC)c(OC)c2)cc1 (stereo not drawn),-1,-18%,6,12µM*,.,10µM*
CCOC(=O)c1c(C)[nH]c(C(=O)C(C)OC(=O)c2ccc(NC(=O)CC#N)cc2)c1C (stereo not drawn),.,2%,.,8.3µM*,14,10µM*
C[C@H](CO)N1C[C@H](C)[C@H](CN(C)S(=O)(=O)c2cccc(F)c2)Oc2cc(Br)ccc2S1(=O)=O,.,.,.,.,-15,.
CCOc1ccc(S(=O)(=O)n2nc(C)c(S(=O)(=O)N3CCOCC3)c2C)cc1,1,11%,-11,19%,-36,?
CN(C)CCCNC(=O)c1ccc(-c2cc(O)c3ncccc3c2)cc1,.,.,.,10µM*,-39,6.6µM*
COc1cccc(N(C(=O)Cn2nnc3ccccc32)C(C(=O)NCc2ccco2)c2cccnc2)c1 (stereo not drawn),-4,?,-8,8.3µM*,31,.
CCCc1cc(C(=O)Nc2cccc(Cl)c2)no1,23*,-13%,82*,93%,?,21%
OCCN1CCN(C(=S)NCCc2ccccc2)CC1,18*,?,71*,57%,38,57%
CCC1S/C(=C(\C#N)C(=O)NCc2ccco2)N(c2ccc(F)cc2)C1=O (stereo not drawn),-2,0%,-11,-6%,15,?
Cc1csc2ncc(C(=O)NCCc3ccccc3)c(=O)n12,45*,-2%,48*,122%,176,117%
Cc1sc(NC(=O)/C=C/c2ccc3c(c2)OCO3)nc1-c1ccccc1,-1,?,11,-12%,?,28%
COc1ccc(NC(=O)C2CC(c3cc(OC)c(OC)c(OC)c3)=NO2)cc1OC (stereo not drawn),-5,-10%,-16,.,53,?
COc1ccccc1NC(=O)Cc1noc(CN(C)Cc2cccs2)n1,-4,?,-7,-22%,21,5.9µM*
O=C(NC1CCCCC1)C(c1cccnc1)N(C(=O)c1csnn1)c1ccc(F)cc1 (stereo not drawn),-1,8%,-4,-6%,-29,?
C/C=C(\C)C(=O)N1CC2(CC(c3cccc(NC(=O)COc4ccc(Cl)cc4)c3)=NO2)C[C@@H]1C(N)=O (stereo partly drawn),-3,-21%,30,12µM*,6,?
Cc1cc(N2CCN(C(=O)OC(C)(C)C)C[C@H]2C)ccc1N1CC[C@@H](O)C1,.,.,.,.,19,.
CSc1ccc(CN(C)CC(=O)NCCc2ccccc2)cc1,6,?,33,-17%,-2,64%
Cn1nc(-c2ccc(Cl)cc2)nc2c(=O)n(C)c(=O)nc1-2,25,.,22*,?,.,0.93µM*
CC1CCc2c(sc(NC(=O)c3cc4nc(-c5ccc(Cl)cc5)cc(C(F)(F)F)n4n3)c2C#N)C1 (stereo not drawn),.,.,.,.,-20,.
COc1ccc(C)cc1Nc1nc(-c2c[nH]c3ccccc23)cs1,9,?,-17,?,70,2.1µM*
CCC1CCCCN1C(=O)CSc1nc2c([nH]c3ccccc32)c(=O)n1C (stereo not drawn),-1,?,-6,9.3µM*,-1,-1%
Cc1nc2ccccc2c(=O)n1-c1ccc(NC(=O)c2cccc([N+](=O)[O-])c2)cc1,.,.,.,.,-16,.
